# Positions count from the first letter of the chain named.
# Legend:
# Assay in all cases: PBM; 200 nM protein, PBS
# Conditions in all cases: dsDNA, one strand shown
# [1] = target: ALX4 (Homo sapiens, UniProt Q9H161 200-286)
# [2] = target: ALX4 (Homo sapiens, UniProt Q9H161 200-286, Q225E)
# [3] = target: ALX1 (Homo sapiens, UniProt Q15699 118-204, L144V)
# [4] = target: ALX3 (Homo sapiens, UniProt O95076 139-225, N203Q)
# [5] = target: ALX1 (Homo sapiens, UniProt Q15699 118-204, L144R)
# [6] = target: ALX3 (Homo sapiens, UniProt O95076 139-225)
# [7] = target: ALX3 (Homo sapiens, UniProt O95076 139-225, L168Q)
# [8] = target: ALX3 (Homo sapiens, UniProt O95076 139-225, L168V)
# [9] = target: ALX1 (Homo sapiens, UniProt Q15699 118-204)
# [10] = target: ALX3 (Homo sapiens, UniProt O95076 139-225, N203S)
# [11] = target: CRX (Homo sapiens, UniProt O43186 26-111)
# [12] = target: T1, PAX4 (Homo sapiens, UniProt O43316 9-242)
# T1 sequence: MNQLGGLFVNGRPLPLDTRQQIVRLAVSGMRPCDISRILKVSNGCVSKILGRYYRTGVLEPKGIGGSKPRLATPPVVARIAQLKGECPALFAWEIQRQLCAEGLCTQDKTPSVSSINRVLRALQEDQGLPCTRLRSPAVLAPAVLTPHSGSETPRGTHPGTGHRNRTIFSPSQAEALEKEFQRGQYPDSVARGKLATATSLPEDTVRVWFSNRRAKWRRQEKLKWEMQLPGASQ
# [13] = target: CRX (Homo sapiens, UniProt O43186 26-111, E42D)
# [14] = target: T2, PAX4 (Homo sapiens, UniProt O43316 9-242, R200Q)
# T2 sequence: T1 sequence with R192Q
# [15] = target: T3, PAX4 (Homo sapiens, UniProt O43316 9-242, F177V)
# T3 sequence: T1 sequence with F169V
# [16] = target: T4, PAX4 (Homo sapiens, UniProt O43316 9-242, F177Y)
# T4 sequence: T1 sequence with F169Y
# [17] = target: T5, PAX4 (Homo sapiens, UniProt O43316 9-242, R227W)
# T5 sequence: T1 sequence with R219W
# [18] = target: CRX (Homo sapiens, UniProt O43186 26-111, R41L)
# [19] = target: PRRX1 (Homo sapiens, UniProt P54821 80-166)
# Chain of PRRX1 (P54821 80-166): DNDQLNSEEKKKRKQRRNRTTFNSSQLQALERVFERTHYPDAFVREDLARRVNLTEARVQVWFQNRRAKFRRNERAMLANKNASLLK
# Chain of CRX (Homo sapiens, UniProt O43186 26-111, R41L) (O43186 26-111 R41L): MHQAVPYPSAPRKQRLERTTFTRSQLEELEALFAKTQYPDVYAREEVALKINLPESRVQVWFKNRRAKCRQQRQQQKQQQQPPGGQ
# Chain of ALX4 (Homo sapiens, UniProt Q9H161 200-286) (Q9H161 200-286): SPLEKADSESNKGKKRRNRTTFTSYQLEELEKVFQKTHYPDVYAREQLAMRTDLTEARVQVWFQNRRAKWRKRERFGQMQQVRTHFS
# Chain of ALX1 (Homo sapiens, UniProt Q15699 118-204) (Q15699 118-204): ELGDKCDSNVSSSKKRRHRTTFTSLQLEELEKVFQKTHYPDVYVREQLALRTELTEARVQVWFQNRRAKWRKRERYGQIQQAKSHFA
# Chain of CRX (Homo sapiens, UniProt O43186 26-111, E42D) (O43186 26-111 E42D): as the sequence (O43186 26-111 R41L) above, with L16R, E17D counted along it
# Chain of ALX1 (Homo sapiens, UniProt Q15699 118-204, L144R) (Q15699 118-204 L144R): as the sequence (Q15699 118-204) above, with L27R counted along it
# Chain of CRX (Homo sapiens, UniProt O43186 26-111) (O43186 26-111): as the sequence (O43186 26-111 R41L) above, with L16R counted along it
# Chain of ALX4 (Homo sapiens, UniProt Q9H161 200-286, Q225E) (Q9H161 200-286 Q225E): as the sequence (Q9H161 200-286) above, with Q26E counted along it
# Chain of ALX1 (Homo sapiens, UniProt Q15699 118-204, L144V) (Q15699 118-204 L144V): as the sequence (Q15699 118-204) above, with L27V counted along it
# Chain of ALX3 (Homo sapiens, UniProt O95076 139-225, N203S) (O95076 139-225 N203S): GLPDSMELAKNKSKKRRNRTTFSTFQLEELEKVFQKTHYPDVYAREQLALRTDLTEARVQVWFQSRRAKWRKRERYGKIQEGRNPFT
# Chain of ALX3 (Homo sapiens, UniProt O95076 139-225) (O95076 139-225): as the sequence (O95076 139-225 N203S) above, with S65N counted along it
# Chain of ALX3 (Homo sapiens, UniProt O95076 139-225, N203Q) (O95076 139-225 N203Q): as the sequence (O95076 139-225 N203S) above, with S65Q counted along it
# Chain of ALX3 (Homo sapiens, UniProt O95076 139-225, L168V) (O95076 139-225 L168V): as the sequence (O95076 139-225 N203S) above, with L30V, S65N counted along it
# Chain of ALX3 (Homo sapiens, UniProt O95076 139-225, L168Q) (O95076 139-225 L168Q): as the sequence (O95076 139-225 N203S) above, with L30Q, S65N counted along it
sequence,measurement,setting,value
AGCCTGGG,binding signal,[1],"7.98 upbm affinity estimate (log intensity, higher = more binding, comparable within an allelic series)"
same,binding signal,[2],"8.23 upbm affinity estimate (log intensity, higher = more binding, comparable within an allelic series)"
CTCATTAA,binding signal,[1],"13.6 upbm affinity estimate (log intensity, higher = more binding, comparable within an allelic series)"
same,binding signal,[2],"12.6 upbm affinity estimate (log intensity, higher = more binding, comparable within an allelic series)"
same,binding signal,[3],"11.5 upbm affinity estimate (log intensity, higher = more binding, comparable within an allelic series)"
same,binding signal,[4],"8.32 upbm affinity estimate (log intensity, higher = more binding, comparable within an allelic series)"
same,binding signal,[5],"11.2 upbm affinity estimate (log intensity, higher = more binding, comparable within an allelic series)"
same,binding signal,[6],"12.3 upbm affinity estimate (log intensity, higher = more binding, comparable within an allelic series)"
same,binding signal,[7],"10.1 upbm affinity estimate (log intensity, higher = more binding, comparable within an allelic series)"
same,binding signal,[8],"9.58 upbm affinity estimate (log intensity, higher = more binding, comparable within an allelic series)"
same,binding signal,[9],"12 upbm affinity estimate (log intensity, higher = more binding, comparable within an allelic series)"
same,binding signal,[10],"8.41 upbm affinity estimate (log intensity, higher = more binding, comparable within an allelic series)"
GACGCCGC,binding signal,[11],"8.08 upbm affinity estimate (log intensity, higher = more binding, comparable within an allelic series)"
same,binding signal,[12],"9.29 upbm affinity estimate (log intensity, higher = more binding, comparable within an allelic series)"
same,binding signal,[13],"8.14 upbm affinity estimate (log intensity, higher = more binding, comparable within an allelic series)"
same,binding signal,[14],"9.2 upbm affinity estimate (log intensity, higher = more binding, comparable within an allelic series)"
same,binding signal,[15],"9.15 upbm affinity estimate (log intensity, higher = more binding, comparable within an allelic series)"
same,binding signal,[16],"9.2 upbm affinity estimate (log intensity, higher = more binding, comparable within an allelic series)"
same,binding signal,[17],"9.18 upbm affinity estimate (log intensity, higher = more binding, comparable within an allelic series)"
same,binding signal,[18],"8.18 upbm affinity estimate (log intensity, higher = more binding, comparable within an allelic series)"
GATCATTA,binding signal,[11],"10.8 upbm affinity estimate (log intensity, higher = more binding, comparable within an allelic series)"
same,binding signal,[13],"10.7 upbm affinity estimate (log intensity, higher = more binding, comparable within an allelic series)"
same,binding signal,[18],"10.4 upbm affinity estimate (log intensity, higher = more binding, comparable within an allelic series)"
CGCAGGCG,binding signal,[3],"6.44 upbm affinity estimate (log intensity, higher = more binding, comparable within an allelic series)"
same,binding signal,[5],"6.71 upbm affinity estimate (log intensity, higher = more binding, comparable within an allelic series)"
same,binding signal,[9],"6.49 upbm affinity estimate (log intensity, higher = more binding, comparable within an allelic series)"
TATCAATA,binding signal,[19],"11.7 upbm affinity estimate (log intensity, higher = more binding, comparable within an allelic series)"
CGTCCCGC,binding signal,[1],"8 upbm affinity estimate (log intensity, higher = more binding, comparable within an allelic series)"
same,binding signal,[12],"9.17 upbm affinity estimate (log intensity, higher = more binding, comparable within an allelic series)"
same,binding signal,[2],"8.06 upbm affinity estimate (log intensity, higher = more binding, comparable within an allelic series)"
same,binding signal,[14],"9.15 upbm affinity estimate (log intensity, higher = more binding, comparable within an allelic series)"
same,binding signal,[15],"9.15 upbm affinity estimate (log intensity, higher = more binding, comparable within an allelic series)"
same,binding signal,[16],"9.19 upbm affinity estimate (log intensity, higher = more binding, comparable within an allelic series)"
same,binding signal,[17],"9.22 upbm affinity estimate (log intensity, higher = more binding, comparable within an allelic series)"
CAGGACCC,binding signal,[11],"8.22 upbm affinity estimate (log intensity, higher = more binding, comparable within an allelic series)"
same,binding signal,[1],"7.85 upbm affinity estimate (log intensity, higher = more binding, comparable within an allelic series)"
same,binding signal,[2],"8.07 upbm affinity estimate (log intensity, higher = more binding, comparable within an allelic series)"
same,binding signal,[13],"8.19 upbm affinity estimate (log intensity, higher = more binding, comparable within an allelic series)"
same,binding signal,[18],"8.24 upbm affinity estimate (log intensity, higher = more binding, comparable within an allelic series)"
CGAGGGTC,binding signal,[11],"8.26 upbm affinity estimate (log intensity, higher = more binding, comparable within an allelic series)"
same,binding signal,[12],"9.09 upbm affinity estimate (log intensity, higher = more binding, comparable within an allelic series)"
same,binding signal,[13],"8.34 upbm affinity estimate (log intensity, higher = more binding, comparable within an allelic series)"
same,binding signal,[4],"7.7 upbm affinity estimate (log intensity, higher = more binding, comparable within an allelic series)"
same,binding signal,[14],"9.19 upbm affinity estimate (log intensity, higher = more binding, comparable within an allelic series)"
same,binding signal,[15],"9.25 upbm affinity estimate (log intensity, higher = more binding, comparable within an allelic series)"
same,binding signal,[6],"7.59 upbm affinity estimate (log intensity, higher = more binding, comparable within an allelic series)"
same,binding signal,[16],"9.23 upbm affinity estimate (log intensity, higher = more binding, comparable within an allelic series)"
same,binding signal,[7],"7.67 upbm affinity estimate (log intensity, higher = more binding, comparable within an allelic series)"
same,binding signal,[8],"7.68 upbm affinity estimate (log intensity, higher = more binding, comparable within an allelic series)"
same,binding signal,[17],"9.33 upbm affinity estimate (log intensity, higher = more binding, comparable within an allelic series)"
same,binding signal,[18],"8.26 upbm affinity estimate (log intensity, higher = more binding, comparable within an allelic series)"
same,binding signal,[10],"7.71 upbm affinity estimate (log intensity, higher = more binding, comparable within an allelic series)"
CATTAATG,binding signal,[12],"12.2 upbm affinity estimate (log intensity, higher = more binding, comparable within an allelic series)"
same,binding signal,[14],"11.9 upbm affinity estimate (log intensity, higher = more binding, comparable within an allelic series)"
same,binding signal,[15],"10.5 upbm affinity estimate (log intensity, higher = more binding, comparable within an allelic series)"
same,binding signal,[16],"11 upbm affinity estimate (log intensity, higher = more binding, comparable within an allelic series)"
same,binding signal,[17],"10.9 upbm affinity estimate (log intensity, higher = more binding, comparable within an allelic series)"
GCCCAGAC,binding signal,[11],"8.35 upbm affinity estimate (log intensity, higher = more binding, comparable within an allelic series)"
same,binding signal,[13],"8.45 upbm affinity estimate (log intensity, higher = more binding, comparable within an allelic series)"
same,binding signal,[18],"8.39 upbm affinity estimate (log intensity, higher = more binding, comparable within an allelic series)"
CGGGAGAG,binding signal,[3],"6.33 upbm affinity estimate (log intensity, higher = more binding, comparable within an allelic series)"
same,binding signal,[5],"6.21 upbm affinity estimate (log intensity, higher = more binding, comparable within an allelic series)"
same,binding signal,[9],"6.23 upbm affinity estimate (log intensity, higher = more binding, comparable within an allelic series)"

# From publication PMC11006913
